PLK1 PBD inh – blocks phosphopeptide binding to human Plk1 polo box domain; P53350; inhibition, %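 (tested at about 20 µM)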; Plk1 PBD phosphopeptide binding, fluorescence polarization; 0.13% of 97,000 active; in the data active = inhibition above about 34%, passing the limit was not always enough
EphB4 ephrin blk – EphB4-ephrin-B2 interaction antagonism; 0.15% of 97,000 active; P54760; EphB4 LBD / TNYL-RAW-Alexa532 peptide, fluorescence polarization; inhibition, % at 7 µM;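 active = inhibition above the screen-wide mean inhibition plus 3 SD, cut at about 15% in these data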
Target sequence (P54760 whole entry, looked up, the tested form may be a part): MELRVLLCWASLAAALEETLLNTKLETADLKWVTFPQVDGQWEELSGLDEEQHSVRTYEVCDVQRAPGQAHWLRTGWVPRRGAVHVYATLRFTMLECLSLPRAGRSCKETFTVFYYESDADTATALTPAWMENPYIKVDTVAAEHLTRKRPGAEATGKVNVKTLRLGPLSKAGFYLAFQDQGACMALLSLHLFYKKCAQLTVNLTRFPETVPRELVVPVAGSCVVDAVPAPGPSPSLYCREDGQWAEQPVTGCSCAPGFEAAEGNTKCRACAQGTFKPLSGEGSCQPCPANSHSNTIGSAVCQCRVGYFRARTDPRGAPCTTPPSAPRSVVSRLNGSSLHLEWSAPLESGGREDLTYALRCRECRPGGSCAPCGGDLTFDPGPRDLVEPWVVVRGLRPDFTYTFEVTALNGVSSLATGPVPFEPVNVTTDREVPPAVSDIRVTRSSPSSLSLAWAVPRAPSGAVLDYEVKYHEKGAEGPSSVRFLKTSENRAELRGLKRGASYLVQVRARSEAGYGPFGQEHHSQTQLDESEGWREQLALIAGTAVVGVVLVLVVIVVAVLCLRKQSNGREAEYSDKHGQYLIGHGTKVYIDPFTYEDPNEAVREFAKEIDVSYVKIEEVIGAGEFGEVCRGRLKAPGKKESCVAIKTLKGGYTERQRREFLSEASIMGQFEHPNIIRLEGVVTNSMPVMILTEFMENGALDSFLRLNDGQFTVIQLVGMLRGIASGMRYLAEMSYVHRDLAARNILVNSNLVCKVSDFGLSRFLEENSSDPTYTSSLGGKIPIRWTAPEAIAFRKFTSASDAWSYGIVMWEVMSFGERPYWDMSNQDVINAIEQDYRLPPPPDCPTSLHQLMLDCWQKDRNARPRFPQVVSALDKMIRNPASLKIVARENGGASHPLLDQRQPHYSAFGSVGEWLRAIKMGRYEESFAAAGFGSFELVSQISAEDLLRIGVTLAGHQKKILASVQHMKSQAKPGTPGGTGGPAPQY
PLK1 kinase inh – PLK1 (human) kinase inhibition; P53350; recombinant PLK1 kinase, TR-FRET peptide phosphorylation; inhibition, % at 10 µM; 0.53% of 97,000 active;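 active = inhibition of 50% or more in the single-concentration screen; inactive = inhibition below 50%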
Smad3 inh – Smad3 (human) transcription factor binding inhibition; P84022; TR-FRET Smad3/Dy647-FoxH1 peptide binding, europium anti-His; inhibition, % at 25 µM; 0.29% of 88,000 active; AID 630;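 active = compounds that reduce the energy-transfer binding signal between the protein and its labelled peptide by more than half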
FAK inh – inhibitors of human focal adhesion kinase; Q05397; inhibition, %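 (tested at 7 µM)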; 0.84% of 97,000 active; AID 727; biochemical FAK kinase activity assay; in the data active = inhibition above about 19%
PLK1 inh conf – confirmation of human PLK1 kinase inhibitors. AID 744. inhibition, % at 10 µM. recombinant PLK1 kinase, TR-FRET peptide phosphorylation. 20% of 210 active. shares compounds with PLK1 kinase inh;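 active = inhibition at or above 50% in each of two repeat confirmation tests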
TR-FRET interf – counter-screen for Plk1 inhibitors: compound assay interference. shares compounds with PLK1 kinase inh. Plk1 TR-FRET assay interference, compound added post-reaction. inhibition (interference), % at 10 µM. 210 tested, under 10 active. AID 756;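 active = both duplicate runs show 50% or greater inhibition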
PBD redox DR – counter-screen for Plk1 PBD inhibitors: redox cycling H2O2 generation; shares compounds with PLK1 PBD inh; DTT; EC50, µM; 120 tested, under 10 active; AID 876; call rule not given here
Of the large screens only hits and unclear results are named; the others gave an inactive call (follow-up assays come after a bar, where shown); [ ] = another dose, or the depositor's remark. A selection: hits, their analogues and other compounds. The true share with any hit is near 1.6%.

CN=c1scc(C)n1/N=C/c1ccc(O)c(O)c1O	PLK1 kinase inh 82 | PLK1 inh conf 85 | TR-FRET interf 70
CCC(=O)Nc1ccc(-c2nnc(SCC(=O)Nc3nccs3)n2C)cc1	PLK1 PBD inh 47 | PBD redox DR inactive
Cc1cc(Cl)ccc1OCC(=O)Nc1nc(N)nc(N)n1	none (no result: PLK1 PBD inh, EphB4 ephrin blk, PLK1 kinase inh, FAK inh)
CC1=C(C#N)CCC(=O)N1Cc1ccc(C)cc1	none (no result: Smad3 inh)
Cc1ccc2cc(C(c3nnnn3C3CCCC3)N3CCN(c4ccccc4)CC3)c(=O)[nH]c2c1 (stereo not drawn)	PLK1 PBD inh 61 | PBD redox DR inactive
c1ccc(NCc2nnc3n2CCCCC3)cc1	PLK1 PBD inh 45 | PBD redox DR inactive
CC(=O)N(/N=C1\Sc2ccccc2C1=O)c1ccc(C)cc1C	none
Cc1cccc(-n2c(CCn3nc(C)c([N+](=O)[O-])c3C)n[nH]c2=S)c1	PLK1 PBD inh 46 (no result: Smad3 inh) | PBD redox DR inactive
CCN=c1scc(C)n1/N=C/c1ccsc1	none
Cn1c(=O)c(NCCO)c2c3c(cccc31)C(=O)c1ccccc1-2	PLK1 PBD inh 96, EphB4 ephrin blk 31[fluorescence artefact?] | PBD redox DR inactive
COC(=O)c1ccccc1NC(=O)N1CCN(C/C=C/c2ccccc2)CC1	none
COCCNC(=O)c1onc(CSc2ccc(C(C)C)cc2)c1C(=O)O	none (no result: Smad3 inh)
CCOc1ccc(C)cc1S(=O)(=O)Nc1ccc(Cl)cn1	none
O=C(Cn1nc(Cc2cccnc2)c2ccccc2c1=O)NCc1ccc2c(c1)OCO2	PLK1 kinase inh 72 | PLK1 inh conf inactive | TR-FRET interf inactive
Cc1cc(C)n(-c2nnc3n2N=C(c2ccccc2)CS3)n1	PLK1 PBD inh 46 | PBD redox DR inactive
Cc1ccc(C(=O)NCc2ccco2)cc1S(=O)(=O)Nc1cccc(C)c1C	none
Cc1ccc(S(=O)(=O)Nc2cc(=O)[nH]c3c2CCC3)cc1	none (no result: PLK1 PBD inh, EphB4 ephrin blk, PLK1 kinase inh, FAK inh)
CCCN(CCC)CCCNS(=O)(=O)c1cc(Br)cc2c1N(C(C)=O)CC2	none
C[C@@H](CS(=O)(=O)Cc1ccccc1)C(N)=O	none (no result: PLK1 PBD inh, EphB4 ephrin blk, PLK1 kinase inh, FAK inh)
CC(C)CN1C(=O)NC(NC(=O)c2ccco2)(C(F)(F)F)C1=O (stereo not drawn)	none
O=C(O)CSc1nnc(-c2ccncc2)n1-c1ccc(Cl)cc1	none
COc1ccc(C(=O)N2c3ccccc3CC2C)cc1OC (stereo not drawn)	none
CCOc1ccc2nc(NS(=O)(=O)Cc3ccccc3)sc2c1	none
C=CCSc1nccc(-c2cc(Cl)sc2Cl)n1	PLK1 PBD inh 46 | PBD redox DR inactive
O=C(CNS(=O)(=O)c1ccc(Br)s1)N1CCCC1	PLK1 PBD inh 44 | PBD redox DR inactive
COc1cccc(OC)c1C(=O)N1CCN(c2ccccn2)CC1	PLK1 PBD inh 38 | PBD redox DR inactive
CN(C)c1ccc(C(=O)Nc2nc3c(s2)CCCC3)cc1	PLK1 PBD inh 46 (no result: Smad3 inh) | PBD redox DR inactive
CC(C)Oc1ccc(Cn2c(=O)sc3ccccc32)cc1	none
Cc1ccc(C(=O)c2c[nH]c(C(=O)NCCCN3CCOCC3)c2)cc1	PLK1 PBD inh 58 (no result: Smad3 inh) | PBD redox DR inactive
CC(=O)N(/N=C1\Sc2ccccc2C1=O)c1ccccc1	PLK1 PBD inh 101 (no result: Smad3 inh) | PBD redox DR inactive
COc1ccc(Cn2c(=O)sc3ccccc32)cc1	PLK1 PBD inh 54 | PBD redox DR inactive
COc1ccc(CNc2nc(NCc3ccc(OC)c(OC)c3)n(C(=O)c3cccs3)n2)cc1OC	none (no result: Smad3 inh)
Cc1ccccc1NS(=O)(=O)c1cc(C(=O)NCc2ccco2)ccc1C	PLK1 PBD inh 38 | PBD redox DR inactive
C=CCSc1nc2ccccc2c(=O)n1Cc1ccco1	none (no result: PLK1 PBD inh, EphB4 ephrin blk, PLK1 kinase inh, FAK inh)
COC(=O)c1cc(OC)c(OC)cc1NC(=S)N1CCN(c2ccccc2)CC1	none (no result: Smad3 inh)
COC(=O)c1cnc(SC)nc1C	none (no result: Smad3 inh)
NC(=O)c1c(NC(=O)CN2CCCC2)sc2c1CCCC2	none
Cc1ccc(NC2=C/C(=N\S(=O)(=O)c3cccs3)c3ccccc3C2=O)c(C)c1	PLK1 PBD inh 62, FAK inh 41 | PBD redox DR inactive
CC1Cc2ccccc2N1C(=O)c1ccc2c(c1)nnn2C (stereo not drawn)	PLK1 PBD inh 50 | PBD redox DR inactive
CCC1=NN=C(c2ccc(F)cc2)C(c2c[nH]c3ccccc23)N1O (stereo not drawn)	none
COc1ccc(C(C)C)cc1S(=O)(=O)Nc1ccc(Cl)cn1	PLK1 PBD inh 47 | PBD redox DR inactive
Brc1ccc(Oc2nnnn2-c2ccccc2)cc1	PLK1 kinase inh 75 | PLK1 inh conf inactive | TR-FRET interf inactive
CC(C)(C)NC(=O)CC(CC(=O)O)c1ccccc1 (stereo not drawn)	PLK1 PBD inh 45 | PBD redox DR inactive
O=C(Cc1ccc(Cl)cc1)NCCN1CCCC1	PLK1 PBD inh 48 | PBD redox DR inactive
N/C(=N\OS(=O)(=O)c1ccc(Br)cc1)c1ccncc1	none
N#CCC(=O)Nc1sc2c(c1C(N)=O)CCCC2	PLK1 kinase inh 70 | PLK1 inh conf inactive | TR-FRET interf inactive
CCCc1nc2sc3c(c2c(=O)n1NC(=O)CCC(=O)O)CCCC3	PLK1 PBD inh 46 | PBD redox DR inactive
COC(=O)Nc1cccn(Cc2c(Cl)cccc2Cl)c1=O	none (no result: Smad3 inh)
Cc1cccc(-n2c(C)n[nH]c2=S)c1	none (no result: Smad3 inh)
O=C(Nc1cccn(Cc2c(Cl)cccc2Cl)c1=O)c1c(Cl)cccc1Cl	PLK1 PBD inh 51 (no result: Smad3 inh) | PBD redox DR inactive
CC(C)(C)NC(=O)CC(c1ccccc1)c1ccccc1O (stereo not drawn)	none
CCn1ncc(CN2CCN(C(=O)Nc3ccccc3C(=O)OC)CC2)c1C	PLK1 PBD inh 39 | PBD redox DR inactive
CN1C(=O)CCC1(O)c1ccccc1 (stereo not drawn)	none
O=C(NC1(C(F)(F)F)NC(=O)N(CC2CCCCC2)C1=O)c1ccco1 (stereo not drawn)	PLK1 PBD inh 63 | PBD redox DR inactive
Cn1c(SCC(=O)Nc2nccs2)nnc1-c1ccco1	none
N#CCSc1nccc(-c2cc(Cl)sc2Cl)n1	none
O=C1CCC(C(=O)O)(c2ccccc2)C1 (stereo not drawn)	PLK1 PBD inh 46 | PBD redox DR inactive
COc1ccc(CC2NCCC3(O)CCCCC23)cc1 (stereo not drawn)	PLK1 PBD inh 39 | PBD redox DR inactive
COc1cc(S(=O)(=O)N2CCCCCC2)ccc1-n1cnnn1	PLK1 PBD inh 38 | PBD redox DR inactive
COC(=O)[C@@H]1[C@@H](C#N)C2(c3ccccc3-c3ccccc32)N(c2ccc(Cl)cc2)N1C#N	none
COc1ccccc1C(=O)N1CCN(c2ccccn2)CC1	none
CC(=O)N1CCc2cc(Br)cc(S(=O)(=O)NCc3ccccn3)c21	PLK1 PBD inh 56 | PBD redox DR inactive
CC(C)Sc1nc(N2CCOCC2)c2c(c1C#N)CC(C)(C)N(C)C2	PLK1 PBD inh 48 | PBD redox DR inactive

Screening data as filed in PubChem BioAssay.
